The structures appear in SMILES notation. The whole screen tested about 69,000 compounds, of which about 8,600 (12%) showed an effect of 50% or more. What follows is part of a selection rich in strong results, with near analogues and random picks from the rest.

The test system of the assay is Plasmodium berghei. As to the kind of experiment: Screen against P. berghei liver stage (PbLuc), transformed with Luciferase, at 10uM. The class given is functional, HepG2. Particulars: tested at 10 uM.
Turning to `CCN1C(=O)CCC12CCN(S(=O)(=O)c1ccccc1)CC2`, the INHIBITION turned out to be -2.35%.
For `Cc1nc(C)n(CC2CCCN2c2ncnc3sccc23)n1` (centres undefined) the value was -3.81%; for `COCC(=O)Nc1ccc2c(c1)CN(C(=O)c1ccco1)CC2`, -45.3%.
For `Cc1cccnc1[C@H](C)NC(=O)c1cccc(CC2CCNCC2)c1` the value was 15%.
For `O=C(Cc1cccs1)N1CCCCC1c1ccn2ccnc2n1` (centres undefined) the value was 26.3%; for `CC(=O)c1ccc(N2CCCC(CO)(CCOc3ccccc3)C2)nc1` (centres undefined), 70.1%; for `N#Cc1cccc(CN2CCCC2c2ccc[nH]2)c1` (centres undefined), 50.7%.
As for `O=C(NC1CCCCC1)C1CCCN(C(=O)Nc2ccccn2)C1` (centres undefined), the INHIBITION was 66.1%.
For `COc1ccc(Cc2noc(-c3ccc(NC(C)CO)nc3)n2)cc1` (centres undefined) the value was 52.2%.
For the compound `Fc1ccccc1OCCc1cc(C2CNCCO2)n[nH]1` (centres undefined), the INHIBITION is reported as 32.8%.
The same measure for `CCc1ccc(C2CC(=O)Nc3cc(NS(C)(=O)=O)ccc32)o1` (centres undefined): 85.3%; for `COc1ccc(C2CCCN2S(=O)(=O)N(C)C)cc1` (centres undefined): -45.2%.
As to `COC1CN(C(=O)CC2CCCC2)CCC(=O)N(C)c2ccccc21` (centres undefined), the INHIBITION is 11.6%.
As to `CC(C)CC(=O)N1CCN(c2cc(N(C)C)cnn2)CC1`, the INHIBITION was 22.2%.
With `O=C(NC1CCCc2nc(N3CCOCC3)ncc21)C1CCCCC1` (centres undefined), the INHIBITION is recorded as 17.1%.
For `CC(=O)N1CCCCCC1C1CCN(Cc2nnc(C(C)(C)C)o2)CC1` (centres undefined) the value was 66.5%; for `COCCN1CCC2(CC1)CN(C(=O)Cc1cccnc1)CCO2`, 14.9%.
The same measure for `CC(NC(=O)c1cccs1)(C(N)=O)c1cccc(C(F)(F)F)c1` (centres undefined): 62%; for `COc1ccc(C(=O)N2CCOCC2c2ccc(C)o2)cc1` (centres undefined): 68%; for `Cc1nc(C)n(CC2CCCN2CC(=O)NCCC#N)n1` (centres undefined): 8.38%.
For `CNC(=O)c1nc2c(s1)CCN(C(=O)c1ccccc1)CC2` the value was 1.9%.
Take `Cc1ccc(C(=O)N2CCN3C[C@H](Oc4cccnc4)C[C@H]3C2)cn1`: the INHIBITION amounted to 39.3%.
For `CC(C)c1cc(C(=O)N2CCOC3(CCNCC3)C2)no1` the value was 28.2%; for `COCC1(C(=O)N[C@H]2CN(c3noc(C)n3)C[C@@H]2C2CC2)CCC1`, 2.79%.
For `O=C(CSc1nncs1)N1CCN(Cc2ccc(Cl)cc2)CC1` the value was 87.2%; for `Cc1cc(S(C)(=O)=O)c(C)c(S(=O)(=O)N2CCCCCC2)c1`, 36.4%; for `CN(C)S(=O)(=O)N1C[C@H]2CC[C@@H](C1)N(Cc1ccc3[nH]ccc3c1)C2`, 31.6%.
The same measure for `CC(C)(C)c1cnc(CN(Cc2cccnc2)CC2CCCO2)o1` (centres undefined): 75.4%; for `CC(=O)NC1CCN(c2cc(C3CCNCC3)ccn2)CC1`: 20.2%; for `Cc1ccc(C(=O)N2CCC3(CCN3c3ncccn3)C2)cn1` (centres undefined): 78.9%.
With `CC(Cn1cccn1)n1cnc2cccc(Cl)c2c1=O` (centres undefined), the INHIBITION was 36.6%.
For `CN1CCN(C)C2(CCN(Cc3ccsc3)CC2)C1=O` the value was 5.04%; for `NC(=O)CN(C(=O)Cc1cccc(C(F)(F)F)c1)C1CCCC1`, -23.1%; for `C=C(C)Cn1cc(C(N)=O)nc1C1CC1`, -6.67%.
For `COc1ccc(CN2CC[C@H]3[C@H]2CCN3C(=O)c2cnn(C)c2)cc1` the value was 39.8%; for `CN(C(=O)Cn1nnnc1C(C)(C)C)c1ccccc1`, 50.8%; for `COCCN(Cc1ccoc1)S(=O)(=O)c1ccc(F)c(Cl)c1`, -31.7%.
The same measure for `Cc1cccc(SC2CCN(C(=O)CCCS(N)(=O)=O)CC2)c1`: 32.8%; for `CCN1C[C@@H]2[C@@H](OC)CCN(C(=O)c3cc(C)nn3CC)[C@@H]2C1`: 84.1%; for `O=C(c1c[nH]c(=O)c(Cl)c1)N1CCc2ccccc2C1`: -29.6%.
For the compound `CCc1nc(C2CCCN2Cc2nc(C3CC3)no2)no1` (centres undefined), the INHIBITION is -34.9%.
The same measure for `Cc1c[nH]c(CN2CCOC(c3ccc(F)cc3)C2)c(C)c1=O` (centres undefined): -3.96%; for `Cc1cc(-c2nccs2)nc(C2CCN(Cc3ccc(F)cc3)CC2)n1`: 52.7%; for `O=C(C1CCOC1)N1C[C@H]2CN(Cc3ccccn3)C[C@H]2C1` (some centres undefined): 33.5%.
`CC(=O)N1CCCC(c2nc(N(C)C)ncc2-c2ccccc2)C1` (centres undefined): the INHIBITION is given as 9.98%.
Consider `CCn1cc(Cl)c(C(=O)NCCCO)n1`, for which the INHIBITION turned out to be 20.1%.
The same measure for `CC(=O)NCC(=O)N1C[C@@H]2CC[C@H](Oc3ccccc3Cl)[C@@H]2C1`: 30.8%; for `COc1ccc(COCC(O)CNC(=O)c2cc(C)no2)cc1` (centres undefined): 5.03%.
For the compound `O=C(CCC(=O)N1CCC(Oc2ncccc2Br)CC1)c1ccccc1`, the INHIBITION is 45%.
Consider `CCCS(=O)(=O)N1C[C@@H]2C[C@H](C(=O)Nc3cccnc3)[C@H](C1)O2`, for which the INHIBITION is on record as 34.6%.
The same measure for `Cc1ccc(-c2ccnc(NCC(O)c3ccc(O)cc3)n2)c(C)n1` (centres undefined): 37.8%; for `COC(=O)c1ccc(-c2ccc(/C=C3\C(=O)NC(=N)N3C)o2)cc1`: 34.2%.
The same measure for `Cc1noc(C2CCC3(CCN(C(=O)c4ccn(C)n4)CC3)O2)n1` (centres undefined): -0.371%; for `Cc1n[nH]c(CN2CCN(C(=O)C3CCC3)[C@@H]3CS(=O)(=O)C[C@@H]32)n1`: -2.79%.
In the case of `CN1CC2(CCNCC2)COc2ccccc2S1(=O)=O`, the INHIBITION is given as -15.7%.
For the compound `CC(c1ccccc1F)N(CC(N)=O)C1CC1` (centres undefined), the INHIBITION is listed as 72.1%.
For the compound `Cc1nc(C2CCCCN2C(=O)c2ccccc2)ncc1C(=O)N(C)C` (centres undefined), the INHIBITION stood at 28.4%.
The same measure for `Cc1cccnc1CN1CCN(C(=O)[C@@]23CNC[C@@H]2CN(C)C3)CC1`: 41.5%; for `CCn1cc(NC(=O)NCC(O)COc2cccc(F)c2)cn1` (centres undefined): 23.2%.
Consider `CN1CCN(C2COC3(CCN(CC4CC4)CC3)C2)CC1` (centres undefined), for which the INHIBITION is given as -30.1%.
Take `Cc1cccc(OCCN2CCN(Cc3cnn(CCO)c3)CC2)c1`: the INHIBITION is recorded as 32.9%.
The same measure for `CN(Cc1cc2n(n1)CCN(C(=O)[C@H]1CCCO1)C2)Cc1nccs1`: 50.3%.
For the compound `COc1cc(N2CCC3(CCCN(Cc4ccccn4)C3)C2)ncn1` (centres undefined), the INHIBITION came to 84.7%.
The same measure for `CN1CCN(C(=O)c2ccc(=O)n(C)c2)c2ccccc21`: 50.4%.
For `Cc1ccc(-c2nc(CN3CCCC(Cn4cncn4)C3)no2)cc1` (centres undefined) the value was -28.3%.
Regarding `O=C(NCC1CCN(CCc2ccccc2)C1)c1cc(Cl)c[nH]1` (centres undefined), the INHIBITION amounted to 72.3%.
The same measure for `CC(C)[C@@H]1CN(Cc2cnc(C3CCCCC3)nc2)C[C@H]1C(=O)O`: 13.5%; for `Cc1cc(CNc2cc(-c3ccoc3C)nn2CCO)c(C)o1`: 43.7%.
The same measure for `O=C(Nc1cnccn1)[C@@H]1CC[C@@H]2[C@@H](CCN2Cc2nccs2)O1`: 43.4%; for `Cc1cnc(C(=O)N(C)[C@@H]2CCC[C@@H](Oc3ccccc3)[C@@H]2O)cn1`: 17.1%.
For `O=C(NC1CCCN(c2ncccn2)C1)c1ccoc1` (centres undefined) the value was -6.32%.
Take `O=C1Nc2ccccc2CN(CC=Cc2ccccc2)C12CCNC2` (centres undefined): the INHIBITION is reported as 35.8%.
The same measure for `c1cncc(-c2noc(CN3CCCCC3Cn3cccn3)n2)c1` (centres undefined): 33.8%; for `CCCc1nc(C(=O)N2CCn3nc(C(=O)OC)cc3C2)cs1`: 9.16%; for `COc1ccc(-c2nccn2C[C@@H]2CCCN3CCCC[C@H]23)cc1`: 65.3%.
Consider `Cc1ccc(CN(C)C(=O)c2cc(Cn3ccnc3C(C)C)[nH]n2)o1`, for which the INHIBITION is recorded as 42.3%.
The same measure for `c1cncc(CN2CCC(c3ccnc4nccn34)C2)c1` (centres undefined): 19.99%.
For the compound `N#Cc1cccc(CN2C[C@@H](NC(=O)C3CC3)[C@H]3OCCC[C@H]32)c1`, the INHIBITION was 42%.
The same measure for `COc1cc(I)c(Cl)cc1C(=O)N(C)CC(C)(C)O`: 29%; for `Cc1ccn(CCNC(=O)C2CCN(S(=O)(=O)c3ccc(F)cc3)C2)n1` (centres undefined): 3.91%; for `CN(C)C(=O)CN1CCCC(c2cncc(-c3cccc(Cl)c3)n2)C1` (centres undefined): 35.2%.
With `CS(=O)(=O)c1cccc(C(=O)NCC2Cc3ccccc3O2)c1` (centres undefined), the INHIBITION was 9.06%.
For `Cc1cnc(C(=O)N2C[C@H]3CN(Cc4cccnc4)C[C@H]3C2)cn1` the value was -6.21%.
The same measure for `O=C(CN1CCC(C(=O)c2cc(F)ccc2F)CC1)NC1CC1`: 56.5%; for `Fc1cccc(N2CCOC3(CCCN(c4nncs4)C3)C2)c1` (centres undefined): -22.5%.
The same measure for `Cn1cc(CN2Cc3cn(C)nc3C(COCC3CC3)C2)cn1` (centres undefined): 34.6%.
As for `COc1cc(C)ccc1OCCC(=O)N1CCCC(n2cncn2)C1` (centres undefined), the INHIBITION is -16%.
Consider `O=C(Cc1ccc2c(c1)CCCC2)NCCNc1cnccn1`, for which the INHIBITION is given as 31.9%.
The same measure for `Cn1c(C2CC2)nc2c1CCN(CCOc1cccc(F)c1)C2`: 11.9%; for `CN1CCN(C(=O)c2cc(C#N)cs2)c2ccccc2C1`: -91.4%.
Turning to `COCC(=O)NCc1ccc(-c2ccccc2C(=O)O)cn1`, the INHIBITION worked out at -26.7%.
Take `COCCN1CCCN(C(=O)c2oc(C)nc2C)CC1`: the INHIBITION amounted to 33.4%.
For `CC(C)CC(CO)NC(=O)NCc1csc(N(C)C)n1` (centres undefined) the value was -5.1%; for `CC(C)C(=O)N1CCCC(Cc2cccnc2)C1` (centres undefined), 16.2%.
For `c1cc(-c2ccc3c(c2)CCC32CCNCC2)ccn1` the value was 57.1%; for `N#Cc1ccc(OCCN2CCNC(=O)C2c2cccs2)cc1` (centres undefined), 3.04%.
For `COCC(=O)NC[C@]12COC[C@H]1CN(c1ncc(F)cn1)C2` the value was -22.1%; for `Cc1nc(C)n(CC2CCCN2Cc2cc(-c3cccs3)on2)n1` (centres undefined), 40.65%; for `Cc1nc(-c2cc(C(=O)N3CCN(C)CC3)c3ccccn23)cn1C`, 52.3%.
As to `CN1CC(=O)N(c2ccsc2)CC12CCN(C(=O)c1ccc[nH]1)C2` (centres undefined), the INHIBITION was determined as 15.9%.
For `CC(=O)N1CCCC1c1csc(Nc2cnccn2)n1` (centres undefined) the value was 13.5%; for `CN1CCC(N(CCc2ccccc2)C(=O)c2ccc(C#N)nc2)CC1`, 12.5%; for `COCC(=O)N1CCC(c2ccc(OC)cc2)C1` (centres undefined), 23.6%.
The same measure for `CCc1ccccc1OCCN(C)C(=O)CCN1CCCO1`: 42.4%.
For the compound `Cc1nc(C(=O)N(C)C)nn1-c1ccccc1C(C)C`, the INHIBITION came to 30.8%.
For `CCOc1cc(CNCCCn2ccnc2)cc(Cl)c1OC` the value was 49.5%.
As to `O=C(c1n[nH]c(=O)c2ccccc12)N1CCCC1Cn1cccn1` (centres undefined), the INHIBITION amounted to 45.9%.
Consider `O=C1CC2(CCN(Cc3ccsc3)C2)CN1c1ccc2c(c1)OCO2` (centres undefined), for which the INHIBITION worked out at 55.5%.
The same measure for `Cc1ccc(CN2CCC3(CCC3NS(=O)(=O)c3ccccc3)CC2)o1` (centres undefined): -12.4%.

Source of the values: ChEMBL document CHEMBL4513216, “Probing the Open Global Health Chemical Diversity Library for Multistage-Active Starting Points for Next-Generation Antimalarials” (ACS Infect Dis, 2020).
